The full list was thinned out, with hits kept by preference.
KDM5B inh – inhibitors of human KDM5B histone demethylase; hit rate 2.6% among 220,000; AID 1347165; KDM5B demethylase, FDH-coupled NADH fluorescence (FDH is formaldehyde dehydrogenase); Potency, µM (highest dose often 57.7 µM), most hits filed as inhibitors; active = well fitted inhibition curve with a large enough effect; also: nearly all actives have a fitted effect of over 70% in size
Target sequence (Q9UGL1 whole entry, looked up): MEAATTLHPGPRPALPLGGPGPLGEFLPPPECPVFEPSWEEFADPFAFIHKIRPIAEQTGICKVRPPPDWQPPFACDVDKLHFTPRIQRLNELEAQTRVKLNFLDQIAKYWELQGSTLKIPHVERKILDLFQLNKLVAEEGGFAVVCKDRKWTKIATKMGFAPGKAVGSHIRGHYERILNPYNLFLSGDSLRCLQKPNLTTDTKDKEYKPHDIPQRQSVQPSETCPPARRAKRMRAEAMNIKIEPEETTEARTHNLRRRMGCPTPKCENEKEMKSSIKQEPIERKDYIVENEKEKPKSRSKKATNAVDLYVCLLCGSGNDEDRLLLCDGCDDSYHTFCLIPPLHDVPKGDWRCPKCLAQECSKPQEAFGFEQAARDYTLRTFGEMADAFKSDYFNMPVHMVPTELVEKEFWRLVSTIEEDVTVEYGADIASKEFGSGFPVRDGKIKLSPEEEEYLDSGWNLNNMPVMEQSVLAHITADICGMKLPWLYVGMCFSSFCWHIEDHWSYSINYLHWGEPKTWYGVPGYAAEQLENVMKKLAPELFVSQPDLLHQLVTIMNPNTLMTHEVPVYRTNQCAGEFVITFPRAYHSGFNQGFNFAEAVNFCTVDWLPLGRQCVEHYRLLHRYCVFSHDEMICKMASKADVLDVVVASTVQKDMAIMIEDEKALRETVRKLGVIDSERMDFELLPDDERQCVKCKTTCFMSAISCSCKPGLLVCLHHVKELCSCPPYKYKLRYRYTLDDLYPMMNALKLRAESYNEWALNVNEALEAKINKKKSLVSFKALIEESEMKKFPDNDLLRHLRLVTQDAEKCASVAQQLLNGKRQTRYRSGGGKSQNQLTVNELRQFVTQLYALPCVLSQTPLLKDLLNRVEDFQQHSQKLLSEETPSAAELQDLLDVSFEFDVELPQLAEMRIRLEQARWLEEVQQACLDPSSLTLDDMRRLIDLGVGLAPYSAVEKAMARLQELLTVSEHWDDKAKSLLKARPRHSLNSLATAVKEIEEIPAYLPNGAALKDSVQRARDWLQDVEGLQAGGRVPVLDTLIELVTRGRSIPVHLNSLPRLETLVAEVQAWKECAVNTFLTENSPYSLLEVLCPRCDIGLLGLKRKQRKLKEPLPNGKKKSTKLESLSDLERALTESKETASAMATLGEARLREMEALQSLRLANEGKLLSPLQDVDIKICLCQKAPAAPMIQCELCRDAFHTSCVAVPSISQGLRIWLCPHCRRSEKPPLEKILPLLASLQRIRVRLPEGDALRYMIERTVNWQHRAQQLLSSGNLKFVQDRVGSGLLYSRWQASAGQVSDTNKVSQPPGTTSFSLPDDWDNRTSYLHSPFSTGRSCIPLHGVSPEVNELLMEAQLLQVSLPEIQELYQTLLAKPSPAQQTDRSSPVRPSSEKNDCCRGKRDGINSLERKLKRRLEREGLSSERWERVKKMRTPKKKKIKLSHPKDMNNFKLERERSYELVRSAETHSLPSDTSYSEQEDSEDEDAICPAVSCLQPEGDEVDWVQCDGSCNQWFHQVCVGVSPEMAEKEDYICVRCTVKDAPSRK
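KDM5BΔAP (200 nM final) in 50 mM HEPES pH 7.5, 0.01% Tween-20 was preincubated 10 min at RT with compound over a concentration range. Substrate mix (H3K4me3 12.5 µM, α-KG 25 µM, Fe²⁺, ascorbate, NAD⁺, FDH) was added, and NADH fluorescence change over 30 min gave dose-response curves.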
A number is an active result; - = inactive.

SMILES	KDM5B inh
Cc1ccccc1CC(=O)N[C@@H]1CN(c2ccncn2)C[C@H]1CO	-
COc1ccc(-c2nnc(CSc3nc(C)c(C)n3C3CCCC3)o2)cc1	-
CNC(=O)[C@@H]1CN(C(=O)c2cc3ccc(OC)cc3[nH]2)C[C@H]1C1CCN(C)CC1	20µM
O=C(Cn1c(=O)[nH]c2c(-c3ccccc3F)c[nH]c2c1=O)NCc1ccc2c(c1)OCO2	-
CCCN(CCC)c1ccc(C=O)cc1	-
COc1ccccc1C(=O)N1CCCn2nc(C)c(-c3ccccc3C(C)C)c21	-
CCOc1cccc(C2c3c(-c4ccccc4O)n[nH]c3C(=O)N2Cc2ccncc2)c1 (configuration not stated)	-
CN(Cc1ccc(F)cc1)Cc1ccccc1C(F)(F)F	-
OC[C@]12CCCN[C@@H]1CCN(Cc1cccc(-c3ccccn3)c1)C2	-
CC(C)c1ccc(CNC(=O)c2ccc(Cn3ccn4nc5c(c4c3=O)CCCC5)cc2)cc1	28µM
COc1ccc(NS(=O)(=O)c2ccc(C)c(C(=O)Nc3ccc4oc(C)nc4c3)c2)cc1	-
COC(=O)c1ccc(C(=O)NCC2CCCCC2)cc1	-
CN(C)c1cccc(C(=O)NNC(=O)c2ccccc2F)c1	-
COC(=O)CC1C(=O)NCCN1C(=O)c1n[nH]c2c1CCCC2 (configuration not stated)	-
CCCCNC(=O)CC(c1cccc([N+](=O)[O-])c1)c1c[nH]c2c(CC)cccc12 (configuration not stated)	-
Cc1nnc2ccc(-c3cccc(NC(=O)c4ccc(Br)o4)c3)nn12	-
CCOc1ccc(NC(=O)Cc2c[nH]c3ccccc23)cc1	-
Cc1ccccc1-c1nc2cnccn2c1NCCC(=O)NCc1ccco1	32µM
COc1ccc(N2CC(c3noc(-c4cccc(F)c4)n3)CC2=O)cc1 (configuration not stated)	-
C[C@@H](NCC1CC1)c1onc(-c2ccc(Cl)cc2)c1C(=O)O	-
CCC(C(=O)NCc1nnc2c(-c3nc(C)no3)cccn12)c1ccccc1 (configuration not stated)	32µM
CC(C)(C)SCC(=O)NCC1CCN(c2ccccc2)C1 (configuration not stated)	-
Cc1ccc(-c2ccc3nnc(CNC(=O)c4ccco4)n3n2)cc1C	22µM
COc1nccnc1NC1CCN(C(=O)Cc2ccccc2F)CC1	35µM
N#CC1=C(N)N(c2cccc(C(F)(F)F)c2)C2=C(C(=O)CCC2)C12C(=O)Nc1ccc(F)cc12 (configuration not stated)	-
SMILES	KDM5B inh
Fc1ccc(-c2nnc3ccc(NC4CCC4)nn23)nc1	-
Cc1noc(CN(C)C(=O)C2C3C(=O)N(Cc4ccc(C)c(C)c4)C[C@@]34C=C[C@@H]2O4)n1 (some centres not stated)	-
CCN1CCC(N(Cc2ccco2)C(=O)Nc2cc(Cl)ccc2C)CC1	-
Cc1ccc(C(=O)/C=C\N(C)C)cc1C	-
CNC(=O)c1cc(-c2cnc(OC)nc2)cc2c1OCCN2Cc1cccnc1	-
O=C(/C=C/c1ccccc1)NCc1ccc2c(c1)OCO2	-
CCc1cccc(C)c1NS(=O)(=O)c1ccc(-c2cnc(C3CC3)o2)cc1	-
CCNC(=O)NC(=O)COC(=O)CCCc1c[nH]c2ccccc12	-
CSCCNC(=O)c1nc2sccn2c1Br	-
Cc1cccc(OC[C@H]2C[C@@H](NC(=O)c3ccc(C#N)cc3)[C@H](O)[C@@H]2O)n1	-
COc1ccc(/C=C/c2ccc3c(c2)C(=O)N2C[C@@H](NC(=O)CC(C)(C)CC(=O)O)C[C@H]2C(=O)N3)cc1	22µM
Cc1noc2c(NC(C)C)cc(-c3cccnc3)nc12	-
O=C(c1ccccn1)N1CCC(N2CCCC2=O)CC1	-
O=C(NCCc1ccc(Cl)cc1Cl)C1CNCCO1 (configuration not stated)	-
CC(=O)NCCNC(=S)Nc1ccc(F)cc1	-
O=C(O)C(c1c[nH]c2ccc(Cl)cc12)N1CCN(c2ncc(Br)cn2)CC1 (configuration not stated)	-
COC(=O)c1cc(N2CCOCC2)ccc1NC(=O)c1cccc(C#N)c1	-
Cn1cccc1C(=O)N1CCN(C(=O)c2nnn3c2COC(c2ccc(Cl)cc2)C3)CC1 (configuration not stated)	-
Cc1ccc(N(C(=O)CNC(=O)c2ccccc2)C2(C(=O)NC3CCCC3)CCCCC2)cc1	-
CCOC(=O)c1ccc(NC(=O)C2CC(=O)N(c3n[nH]c4ccccc34)C2)cc1 (configuration not stated)	28.2µM
COc1cccc(Nc2ncc(C#N)c(N)n2)c1	-
Cc1ccc(CN2CCC(Oc3ccc4ccccc4c3)(C(=O)O)CC2)o1	-
COc1ccc(Cl)cc1CN(C)c1cc(C2CC(N)C2)ncn1 (configuration not stated)	-
Cc1c(-c2ccccc2F)[nH]c2ccc(CNC(=O)CCc3cnccn3)cc12	12.6µM
O=C(NCc1ccc(F)cc1)c1cc(Br)cn2ccnc12	31.6µM
SMILES	KDM5B inh
OC1CN(Cc2ccccc2)CCN(Cc2cn[nH]c2-c2ccc(Cl)cc2)C1 (configuration not stated)	-
CC(c1ccc(S(N)(=O)=O)cc1)N(C)C(=O)CCc1ncc(-c2ccccc2Cl)o1 (configuration not stated)	-
CCOc1cccc(CN2CCC([C@@H]3CNC[C@H]3CO)CC2)c1	-
COc1ccc(CN2CCOc3nc(-c4ccc(F)cc4F)ncc3C2=O)cc1	-
COc1ccc(C2Cn3nnc(-c4nc(-c5ccc(OC)c(F)c5)no4)c3CO2)cc1 (configuration not stated)	-
CCOc1cc(C(=O)Oc2ccccc2OC)cc(Br)c1OC	-
O=C(O)C1=NOC2CN(C(=O)c3ccc(C(F)(F)F)cc3)CC12 (configuration not stated)	-
Cc1noc2c(N(C)C)cc(-c3ccccc3)nc12	-
CCN(CC)C(=O)c1cn2ccnc(-c3ccc(C)cc3)c2n1	-
O=C(CCc1ncc(-c2ccccc2)o1)Nc1nccs1	-
O=C(CCC1CCN(c2cc(NC3CC3)ncn2)CC1)Nc1ccccc1	-
OC1CN(Cc2ccc(-c3cnc4c(OCc5ccccc5)nccn34)cc2)C1	31.6µM
Cc1ncc2n1C(=O)N(C1CCN(C(=O)c3ccccc3)CC1)C2	-
CCOc1ccccc1C(=O)NCC(=O)N1CCN(c2ccccn2)CC1	28µM
O=C(c1ccc(Cn2cccn2)o1)N1CCC2(CC1)c1ccccc1CC2O (configuration not stated)	-
CN(C)C(=O)c1cc2cccnn2n1	32µM
CCSc1nc(=O)c2c(n1C)NC(=O)CC2c1cc(C)ccc1C (configuration not stated)	-
Cn1cc(C(=O)N2CCN(Cc3cccc4ccccc34)CC2)c(-c2ccc3c(c2)OCCCO3)n1	-
